# Assay outcomes (PubChem)
# HIF activator – HIF pathway transcriptional activation. AID 1910. activation, % at 7.5 µM (by protocol). U2OS HRE-luciferase reporter, luminescence; normalized: DMSO 0%, desferrioxamine 100%. 300,000 compounds, 0.32% hits;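 active = mean activation of at least 10% of the iron chelator positive control signal, with at least half of replicates also reaching 10%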
# ALR H2O2 inh – human ALR oxidase inhibition via reduced H2O2 | P55789 | purified ALR, DTT oxidation, H2O2 HRP-luminol luminescence | inhibition, % (concentration not given with the values) | 290,000 compounds, 3.8% hits;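 active = mean replicate inhibition above about 79%, with every replicate also reaching it, limit read from the data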
# Target sequence (P55789 whole entry, looked up): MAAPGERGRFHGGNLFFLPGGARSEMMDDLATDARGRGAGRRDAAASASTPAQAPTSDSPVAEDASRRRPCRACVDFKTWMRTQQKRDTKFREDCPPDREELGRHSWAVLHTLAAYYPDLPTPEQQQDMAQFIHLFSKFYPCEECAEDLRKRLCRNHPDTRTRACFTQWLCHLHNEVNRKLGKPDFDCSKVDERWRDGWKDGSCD
# Mot1-301 SUMO – inhibitors of SUMOylation pathway: yeast Mot1-301 growth rescue; S. cerevisiae Mot1-301 growth rescue, ATP luminescence, 38.5C; percent above DMSO median, 100 means doubled; growth rescue, % at 18.8 µM; 320,000 compounds, 1% hits;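 active = every valid replicate shows activation above 250% relative to neutral control wells; inactive = the rest, any valid replicate at or below 250%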;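 also: OY570 slx delta 5 strain wells were the positive control but not used for scaling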
# AI-2 QS mod – Vibrio harveyi AI-2 quorum sensing modulation; Vibrio harveyi JMH597 AI-2 luminescence/OD600 ratio, 9 h; active compounds read low; strain lacks LuxN and CqsS sensors; 0 = neutral-control median; AID 2094; 300,000 compounds, 0.4% hits; activity change, % at 7.5 µM; in the data active = activity change below about -75%, passing the limit was not always enough;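 also: luminescence divided by OD600 gain over 9 h not by final OD600 alone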
# Yeast Mot1 SUMO – yeast SUMO pathway inhibition in dose response. shares compounds with Mot1-301 SUMO. 2,300 tested, under 10 active. growth activity, percent, % at 42 µM. S. cerevisiae Mot1-301 galactose growth, ATP luminescence, 24 h; -100 = growth of slx-deleted rescue strain;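 active = Signal drops as the depositor expects, and the fitted half-maximal dose is no more than ten times the top valid tested dose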;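 also: more negative values mean stronger growth rescue toward the control strain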
# An asterisk follows results filed as active; ? = inconclusive; · = no result given; + = active, no number; [ ] = remark or other dose. In the library only some 4.8% were active in any assay of this set; here they are far more common.
SMILES,HIF activator,ALR H2O2 inh,Mot1-301 SUMO,AI-2 QS mod,Yeast Mot1 SUMO
CCCCOc1ccc(C(=O)Nc2ccc(CN3CCOCC3)cc2)cc1,0.0,-9.2,361.7*,13.5,0.3
COc1ccc(N2C(=O)CC(NCc3cccs3)C2=O)cc1 (configuration not stated),-0.1,-11.2,358.9*,0.3,0.7
COc1cc(/C=C/C(=O)OCC(=O)Nc2c(C)n(C)n(-c3ccccc3)c2=O)ccc1OCC#N,-0.4,2.2,-2.7,-5.3,·
CCCCCOC(=O)C1=C(C)N(C)C(=O)NC1c1cc(Br)c(O)c(OC)c1 (configuration not stated),-0.4,16.6,879.0*,19.8,-0.3
Cc1ccc(N=Cc2nc(-c3ccc(C)cc3)oc2O)cc1,0.1,·,·,26.3,·
CCOc1ccccc1N1CCN(Cc2cccc(OC)c2O)CC1,-0.3,?,-1.9,8.3,·
CN(Cc1ccccc1)C(=O)CN1CCN(S(=O)(=O)c2ccc(Cl)c(Cl)c2)CC1,·,-34.4,19.8,·,·
O=C(c1cc(F)ccc1F)C1CCCN(C(=O)c2ccc3nccnc3c2)C1 (configuration not stated),0.9,-0.4,670.3*,-6.0,-0.8
CCC(C)CCCCNC1=NCCS1 (configuration not stated),0.1,·,-11.2,-0.3,·
NC(=O)[C@@H]1CCCN1C(=O)c1ccc2nc(Cc3cccc(Cl)c3)oc2c1,-0.3,1.0,228.1,18.5,·
Cc1cc(C)c(S(=O)(=O)NCc2cccnc2)c(C)c1,2.3,-8.5,3.0,7.9,·
Cc1nc2nc[nH]n2c(=O)c1NS(=O)(=O)c1ccc([N+](=O)[O-])cc1,-0.4,-4.0,486.9*,8.4,-0.1
Cc1cnc(C(=O)OC(C(=O)c2c[nH]c3ccccc23)c2ccccc2)cn1 (configuration not stated),0.1,-1.4,532.9*,·,-0.4
CCCCn1c(N)c(N(CC(C)C)C(=O)c2ccc(N3C(=O)CCC3=O)cc2)c(=O)[nH]c1=O,0.6,0.5,-25.0,46.6,·
Cc1cc(C)cc(C(=O)N2CCC3(CC2)NCCc2[nH]cnc23)c1,-0.1,·,395.7*,28.1,0.2
COc1ccc(-c2ccc(NS(=O)(=O)c3cc([N+](=O)[O-])ccc3C)cc2)nn1,0.4,-5.3,-18.6,7.2,·
O=C(Nc1ccccc1Cl)c1sccc1-c1ccccc1,-0.3,-1.7,-0.6,19.3,·
CN(CCOc1ccc(Cl)cc1)CC(=O)Nc1ccc(OC(F)F)cc1,-7.4,-5.3,403.4*,8.2,-1.1
COc1ccc(Cc2nnc(NCCO)[nH]c2=O)cc1,-0.6,·,446.5*,33.2,-0.2
CCS(=O)(=O)N1CCCC(C(=O)NCc2cccnc2)C1 (configuration not stated),-1.0,·,361.6*,25.3,0.1
O=C(CSc1ccccc1)N1CCCC(N2CCN(c3cccc(Cl)c3)CC2)C1 (configuration not stated),-0.3,·,-25.2,33.8,·
CCc1ccc2c(c1)C(c1ccc([N+](=O)[O-])cc1)=NNC(c1ccc(C)cc1)=N2,0.1,1.1,406.8*,16.9,0.2
COc1ccccc1NC(=O)Nc1ccc(Cl)c(S(=O)(=O)Nc2ccccc2OC)c1,-0.6,-2.5,389.6*,20.5,0.3
O=C1CSC(c2cccc([N+](=O)[O-])c2)N1CCc1ccccc1 (configuration not stated),-1.3,44.1,4.5,12.8,·
COc1ccc(/C=N/NC(=O)c2cc3c(OC)ccc(OC)c3[nH]2)cc1O,0.3,65.7,-11.2,13.0,·
SMILES,HIF activator,ALR H2O2 inh,Mot1-301 SUMO,AI-2 QS mod,Yeast Mot1 SUMO
COc1ccccc1N(CCC#N)C(=O)CSc1nnc2ccccn12,·,-12.2,9.1,·,·
CC(C)(C)OC(=O)N1CCC[C@H]1C(=O)Nc1ccc(S(=O)(=O)C(F)F)cc1,-3.8,-33.9,26.2,39.7,·
CCOC(=O)N1CCN(c2nnnn2-c2ccccc2)CC1,-0.4,2.9,366.2*,-0.7,0.0
Cc1ccc(NC(=O)NNC(=O)Cn2nc(-c3ccccc3)c(-c3ccccc3)c(C#N)c2=O)cc1,1.5,-1.5,363.8*,37.9,-0.4
CC1CCN(CCCCOc2ccc(Cl)cc2)CC1,-0.5,0.6,427.0*,16.7,-0.2
Cc1cccc(C)c1NC(=O)C(C)N1CCCCC1 (configuration not stated),-0.4,·,-5.7,1.3,·
CCOC(=O)c1cccc(NC(=O)C2CCCN(S(=O)(=O)c3c(C)n[nH]c3C)C2)c1 (configuration not stated),-25.5,-4.4,458.3*,8.2,0.5
O=C(NCc1ccccc1)/C(=C/c1ccccc1)NC(=O)c1ccco1,-13.6,-3.1,6.9,4.7,·
CCCCNC(=O)c1ccc2c(=O)n(CCCOCC)c(=S)[nH]c2c1,-0.1,-3.6,0.6,7.3,·
O=C(NC(=S)Nc1ccccc1O)c1cccnc1,-2.6,27.5,6.3,13.2,·
COc1cccc(/C=N/Nc2nc3ccccc3[nH]2)c1OC,4.6,·,-17.8,12.8,·
CC(=O)N1N=C(c2ccc3ccccc3c2)OC1(C)C,1.3,-0.6,7.2,2.7,·
COCc1[nH][nH]c(=O)c1C=Nc1ccc(Cl)cc1,-31.2,2.3,-4.8,20.4,·
CCN(C(=O)Cn1nc(C)c([N+](=O)[O-])c1C)c1c(N)n(Cc2ccccc2)c(=O)[nH]c1=O,-1.6,0.5,375.6*,24.1,0.7
CCOc1ccc2cc(C3CC(c4ccco4)=NN3S(C)(=O)=O)c(=O)[nH]c2c1 (configuration not stated),0.6,10.5,-10.2,27.6,·
O=C(CSc1ccc(F)cc1)Nc1ccc2c(c1)C(=O)NC2=O,-0.5,-4.8,6.1,25.3,·
Cc1cc(F)ccc1S(=O)(=O)Nc1ccccc1C(=O)Nc1ccc2[nH]c(=O)[nH]c2c1,0.0,·,369.9*,8.8,0.4
O=C(c1ccccc1)c1c2c(cc3sc4ccccc4[n+]13)-c1cccc3cccc-2c13,·,-20.8,-38.6,·,·
Cc1ccc(O)c(-c2cc(-c3ccccc3C)[nH]n2)c1,3.3,·,·,16.5,·
O=C(CS(=O)c1ccc(C(F)(F)F)cc1[N+](=O)[O-])Oc1ccc(Cl)cc1 (configuration not stated),2.9,-3.5,380.3*,20.9,-0.3
Cc1c(O)ccc2c(CN3CCN(Cc4ccccc4)CC3)cc(=O)oc12,1.2,·,-13.9,9.3,·
N#Cc1ccc(Oc2ccc(S(=O)(=O)N3CCCCC3)cn2)cc1,-3.7,0.0,764.0*,27.1,0.5
Cc1nn(CC(=O)NC(=O)c2ccccc2)c(C)c1[N+](=O)[O-],·,-2.8,-9.1,·,·
CC(C)(C)C1=CC(O)(c2ccccc2)C=C(C(C)(C)C)C1=O,0.0,-10.9,-22.3,25.0,·
Cc1ccc(NCc2nc3ccccc3n2C)cc1,2.9,-2.4,2.0,28.4,·
Cc1ccc(O)c(C(=O)CC(=O)c2cccc(F)c2)c1,1.3,-2.1,538.4*,-39.7,-0.9
CCc1noc(C)c1C(=O)Nc1nc(-c2ccc(F)cc2)c(C)s1,-0.1,5.3,634.3*,23.8,-0.2
O=C(Nc1nncs1)c1cc(S(=O)(=O)N2CCCCC2)ccc1Cl,0.4,2.8,-4.4,14.2,·
